In PubChem BioAssay (NCATS):
*1 amine or outer side, *2 acyl side, *3 side chain or, on linkers, in order; H or OH if unused. Where a SMILES comes first, the peptide text is derived from it. Bridges are numbered along the chain shown (N, C = ends). Roman numbers before positions name the chains, in order. [ ]: non-standard residue; d: D form. ξ: configuration not given here. Actinocin(9to1) = Cc1c2oc3c(C)ccc(C(=O)[*:1])c3nc-2c(C(=O)[*:2])c(N)c1=O; ξNMeV = CNC(C(=O)O)C(C)C; ξV = CC(C)C(N)C(=O)O; Sar = CNCC(=O)O

assay: Cell Proliferation Assay against the TMD8 Cell Line (AID 651645); conditions: TMD8 DLBCL cell line proliferation/viability; at 46.1 µM (top of the series) unless noted;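 also: cells exposed to compound for 48 h before reading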
Description: One class of targeted therapeutics showing early clinical success in killing of ABC DLBCL lines are small molecule inhibitors of the Bruton tyrosine kinase (BTK) 11.
Prior to any combination assays, using an NCATS developed oncology compound library called the Mechanism of Interrogation Plate (MIPE), two well studied ABC DLBCL lines (TMD8 and HBL1) were screened using a cell viability assay (CellTiterGlo) and a 12-point titration series for each single agent. These initial experiments offered insight into the concentration range that offered the best coverage of activity and non-activity to assure relevant data is generated. In addition to the viability signature associated with this library, we examined the apoptotic response of each agent versus the TMD8 line as judged by caspase 3/7 activation. Activity was assayed at both 8 and 16 hour time-points to gain an appreciation of which agents induced an apoptotic response in a reasonable timeframe from a therapeutic exposure perspective. MIPE was also assayed for single agent viability in a human mesenchymal stem cell (hMSC) line as a surrogate of each library member's potential therapeutic index.
A total of 500 log growing TMD8 cells are seeded per well in 5 uL of a RPMI with glutamine (or Glutamax), without phenol red plus 5% FBS and 1X Pen/Strep into 1536 -solid white high base tissue culture treated Greiner One Bio Plates (789173-F) using a multidrop combi dispenser and a small sterile cassette. Compounds and controls totaling 23nL per well (negative control DMSO and positive control 9.2 uM Bortezomib-final) are immediately added to the plates using a 1536 head pin tool from Kalypsys. The plates are then covered with stainless steel gasket lids from Kalypsys and incubated for 48 hours at 37C under 95% relative humidity with 5% CO2. After 48 hours, the plates are removed and allowed to reach room temperature before 3 uL of Cell Titer Glo reagent (Promega) is added using an Aurora Flying Reagent Dispenser Bioraptor. The plates are then spun at 1000 rpms to remove bubbles and incubated for 15 minutes at room temperature before read on a ViewLux using a luminescent filter with a 10 second exposure. The relative luciferase units are used to calculated percent activity using DMSO as 100% and Bortezomib as 0%.

SMILES	viability (% of control)
Cc1c2oc3c(C)ccc(C(=O)N[C@@H]4C(=O)NC(C(C)C)C(=O)N5CCC[C@H]5C(=O)N(C)CC(=O)N(C)C(C(C)C)C(=O)O[C@@H]4C)c3nc-2c(C(=O)N[C@@H]2C(=O)NC(C(C)C)C(=O)N3CCC[C@H]3C(=O)N(C)CC(=O)N(C)C(C(C)C)C(=O)O[C@@H]2C)c(N)c1=O (stereo not given in full) (I: T[ξV]P[Sar][ξNMeV] / II: T[ξV]P[Sar][ξNMeV]; ester I:1-I:C, II:1-II:C; linker I:N-II:N via Actinocin(9to1))	3.49%
CC(NC(=O)Cc1cc(F)cc(F)c1)C(=O)NC(C(=O)OC(C)(C)C)c1ccccc1 (stereo not given)	90.6%
CCC1(Cc2ccc(N)cc2)CCC(=O)NC1=O (stereo not given)	97.8% [at 92.2 µM]
C[C@@H]1CCN(C(=O)CC#N)C[C@@H]1N(C)c1ncnc2[nH]ccc12	76.9%
CCOc1cc2ncc(C#N)c(Nc3ccc(OCc4ccccn4)c(Cl)c3)c2cc1NC(=O)/C=C/CN(C)C	-0.655%
CC[C@@H](C(=O)O)C1CC[C@H](C)C([C@@H](C)[C@H](O)[C@H](C)C(=O)[C@H](CC)C2O[C@]3(C=C[C@@H](O)[C@]4(CC[C@@](C)(C5CC[C@](O)(CC)[C@H](C)O5)O4)O3)[C@H](C)C[C@@H]2C)O1 (stereo not given in full)	2.54%
CCCCCCCCCCCCCCCCCCOP(=O)([O-])OC1CC[N+](C)(C)CC1	102% [at 29.8 µM]
CN(NC(=O)CC(=O)NN(C)C(=S)c1ccccc1)C(=S)c1ccccc1	81.1%
O=c1cc(C2=CC=CC3Sc4ccccc4SC23)oc(N2CCOCC2)c1 (stereo not given)	10.5%
COC(=O)C1=C(C)NC(C)=C(C(=O)OCCCN2CCC(c3ccccc3)(c3ccccc3)CC2)[C@H]1c1cccc([N+](=O)[O-])c1	2.99%
NC(=O)Nc1cc(-c2ccc(CN3CCOCC3)c(F)c2)sc1C(=O)N[C@H]1CCCNC1	1.45%
CCC1(O)CC2CN(CCc3c([nH]c4ccccc34)[C@@](C(=O)OC)(c3cc4c(cc3OC)N(C=O)[C@H]3[C@](O)(C(=O)OC)[C@H](OC(C)=O)[C@]5(CC)C=CCN6CC[C@]43[C@@H]65)C2)C1 (stereo not given in full)	-0.162%
O=C(O)CC/C=C\CC[C@H]1[C@@H](N2CCCCC2)[C@@H](O)C[C@@H]1OCc1ccc(-c2ccccc2)cc1	104%
Cc1nnc(C(C)C)n1C1CC2CCC(C1)N2CC[C@H](NC(=O)C1CCC(F)(F)CC1)c1ccccc1 (stereo not given in full)	86.2%
CNC1CCN(C(Cc2cccc(-c3ccncc3)c2)C(=O)c2sc3c(F)ccc(F)c3c2Cl)CC1 (stereo not given)	0.928%
